Experimental data from PubChem BioAssay (NCATS).
Values joined by “and” are separate entries in the source; they are usually repeats but may differ in a detail not shown here. Equal entries are not always repeated. Records with an inconclusive call do not appear. Active and inactive are the calls of the source. Unless noted, calls follow the shape of the full dose curve.

Experiments:
[1] = target: Androgen receptor (Homo sapiens) (UniProt P10275); assay: qHTS assay for small molecule agonists of androgen receptor signaling (AID 588515; active = well fitted curve in the direction sought with a large enough effect in the signal ratio, with a control signal flat; the % refers to the signal ratio; also: % is scaled to controls: 0 for no effect and ±100 for the full control effect); details: AR-UAS-bla HEK293, beta-lactamase ratio, agonist 16 h; activation: stronger effect = higher value
Androgen receptor (Homo sapiens), sequence (P10275 whole entry, looked up): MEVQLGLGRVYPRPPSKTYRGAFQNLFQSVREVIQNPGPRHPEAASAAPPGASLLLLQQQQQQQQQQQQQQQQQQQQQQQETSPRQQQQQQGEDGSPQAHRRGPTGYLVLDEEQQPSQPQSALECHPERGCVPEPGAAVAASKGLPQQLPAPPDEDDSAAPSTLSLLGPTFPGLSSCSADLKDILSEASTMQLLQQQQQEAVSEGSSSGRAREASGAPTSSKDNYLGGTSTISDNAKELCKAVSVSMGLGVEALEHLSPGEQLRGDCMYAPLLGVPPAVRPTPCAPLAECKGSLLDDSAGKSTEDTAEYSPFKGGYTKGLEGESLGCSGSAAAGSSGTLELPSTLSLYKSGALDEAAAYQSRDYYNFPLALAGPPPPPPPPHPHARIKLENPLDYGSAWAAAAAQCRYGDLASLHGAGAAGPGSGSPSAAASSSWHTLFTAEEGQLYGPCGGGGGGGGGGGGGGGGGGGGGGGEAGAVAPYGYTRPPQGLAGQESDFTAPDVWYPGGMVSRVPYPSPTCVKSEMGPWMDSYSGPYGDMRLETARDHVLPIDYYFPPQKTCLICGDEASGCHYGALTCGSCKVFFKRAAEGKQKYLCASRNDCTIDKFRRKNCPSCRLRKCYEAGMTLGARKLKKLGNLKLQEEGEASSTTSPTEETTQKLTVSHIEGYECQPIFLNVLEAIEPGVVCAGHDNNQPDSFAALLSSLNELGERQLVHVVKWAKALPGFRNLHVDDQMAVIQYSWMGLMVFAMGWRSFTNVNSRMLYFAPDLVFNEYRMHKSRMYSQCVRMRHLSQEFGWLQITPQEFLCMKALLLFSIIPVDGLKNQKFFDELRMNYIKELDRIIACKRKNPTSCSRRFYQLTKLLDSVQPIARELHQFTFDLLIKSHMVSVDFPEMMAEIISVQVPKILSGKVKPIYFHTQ
How it was run: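 Stimulation of an AR-responsive β-lactamase reporter in GripTite HEK293 cells was measured after 16 h compound exposure at 37 °C, via CCF4 fluorescence after 2 h RT. EC50 from Hill fits, normalized to R1881 at 30 nM.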

[2] = target: Androgen receptor (Homo sapiens) (UniProt P10275); assay: qHTS assay for small molecule antagonists of androgen receptor signaling (AID 588516; active = well fitted curve in the direction sought with a large enough effect in the signal ratio, with a control signal flat, not every such curve was filed as active; the % refers to the signal ratio; also: % is scaled to controls: 0 for no effect and ±100 for the full control effect)
How it was run: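 Cells were plated and incubated 5 h, compounds added in titration, then R1881 (10 nM final) as agonist. After 16 h at 37 C, CCF4 substrate was loaded for 2 h at room temperature and fluorescence measured.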

[3] = target: Bile acid receptor (Homo sapiens) (UniProt Q96RI1); assay: qHTS assay for small molecule antagonists of farnesoid X receptor signaling (AID 588526); also: % is scaled to controls: 0 for no effect and ±100 for the full control effect
Bile acid receptor (Homo sapiens), sequence (Q96RI1 whole entry, looked up): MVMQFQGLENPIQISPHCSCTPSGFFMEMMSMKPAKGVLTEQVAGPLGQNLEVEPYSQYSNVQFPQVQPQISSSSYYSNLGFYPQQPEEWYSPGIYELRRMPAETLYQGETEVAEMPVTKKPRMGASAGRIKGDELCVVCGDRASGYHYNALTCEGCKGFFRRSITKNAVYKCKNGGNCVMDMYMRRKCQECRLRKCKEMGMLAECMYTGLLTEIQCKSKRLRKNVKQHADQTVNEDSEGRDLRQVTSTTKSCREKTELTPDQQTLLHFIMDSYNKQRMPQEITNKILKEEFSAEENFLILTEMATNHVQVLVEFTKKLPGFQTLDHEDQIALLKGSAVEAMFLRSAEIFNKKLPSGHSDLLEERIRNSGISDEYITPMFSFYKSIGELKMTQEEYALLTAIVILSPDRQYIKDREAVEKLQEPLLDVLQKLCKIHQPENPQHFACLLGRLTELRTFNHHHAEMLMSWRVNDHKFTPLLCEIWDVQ
How it was run: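 Concentration-response titrations were fitted to the Hill equation for half-maximal inhibition and maximal response, with data normalised to 50 uM chenodeoxycholic acid and DMSO control wells. Cells: FXR-UAS-bla HEK293T, dialyzed FBS.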

[4] = target: Peroxisome proliferator-activated receptor delta (Homo sapiens) (UniProt Q03181); assay: qHTS assay for small molecule antagonists of peroxisome proliferator-activated receptor delta signaling (AID 588535; active = well fitted inhibition curve with a large enough effect in the signal ratio, with a control signal flat, not every such curve was filed as active; the % refers to the signal ratio)
Peroxisome proliferator-activated receptor delta (Homo sapiens), sequence (Q03181 whole entry, looked up): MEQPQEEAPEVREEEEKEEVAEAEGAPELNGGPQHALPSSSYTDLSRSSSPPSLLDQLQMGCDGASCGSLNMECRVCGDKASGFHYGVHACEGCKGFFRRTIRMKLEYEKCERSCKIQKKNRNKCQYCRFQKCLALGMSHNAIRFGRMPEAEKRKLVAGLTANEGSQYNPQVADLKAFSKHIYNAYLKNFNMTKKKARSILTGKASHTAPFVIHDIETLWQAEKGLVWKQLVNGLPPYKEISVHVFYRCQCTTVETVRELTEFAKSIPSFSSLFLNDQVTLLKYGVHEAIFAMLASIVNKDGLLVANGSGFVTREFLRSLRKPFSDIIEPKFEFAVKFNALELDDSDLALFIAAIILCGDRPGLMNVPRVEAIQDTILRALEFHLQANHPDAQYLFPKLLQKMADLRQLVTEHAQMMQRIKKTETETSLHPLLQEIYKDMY
How it was run: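 Compounds tested in titration on PPAR-delta-UAS-bla HEK293T cells grown in charcoal/dextran-stripped serum (2%); beta-lactamase activity read via CCF4 emission at 460 and 530 nm.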

[5] = target: Vitamin D3 receptor (Homo sapiens) (UniProt P11473); assay: qHTS assay for small molecule antagonists of vitamin D receptor signaling (AID 588541);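 also: receptor activated by calcitriol during compound treatment; series mostly up to about 77 µM; % is scaled to controls: 0 for no effect and ±100 for the full control effect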
Vitamin D3 receptor (Homo sapiens), sequence (P11473 whole entry, looked up): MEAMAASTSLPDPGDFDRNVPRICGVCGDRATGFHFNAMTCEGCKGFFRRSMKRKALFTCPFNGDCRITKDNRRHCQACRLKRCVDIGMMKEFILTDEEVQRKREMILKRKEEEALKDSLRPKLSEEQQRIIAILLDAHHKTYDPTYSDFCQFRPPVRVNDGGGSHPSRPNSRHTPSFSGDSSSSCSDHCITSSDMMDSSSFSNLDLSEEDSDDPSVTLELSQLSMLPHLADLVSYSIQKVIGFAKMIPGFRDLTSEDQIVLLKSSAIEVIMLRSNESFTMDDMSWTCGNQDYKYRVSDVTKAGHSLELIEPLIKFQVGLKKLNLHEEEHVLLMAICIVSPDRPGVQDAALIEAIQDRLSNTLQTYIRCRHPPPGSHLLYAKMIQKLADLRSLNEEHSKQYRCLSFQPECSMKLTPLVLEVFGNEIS
How it was run: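 VDR-UAS-bla HEK293T cells (2000/well, 2% charcoal-stripped FBS) were treated with titrated compounds plus 1-alpha,25-dihydroxyvitamin D3 (50 nM or 3 nM final) for 16 h at 37 C. CCF4 beta-lactamase fluorescence was read; Hill fits gave IC50.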

[6] = qHTS assay for small molecule agonists of the antioxidant response element (ARE) signaling pathway (AID 651741; active = well fitted activation curve with a large enough effect in the signal ratio; the % refers to the signal ratio; also: potency is read from the fitted curve at half-maximal effect; as to activation: % of control where 0% means no effect)
How it was run: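 Beta-lactamase reporter expression driven by the antioxidant response element in HepG2 cells was detected by fluorescence with LiveBLAzer B/G FRET substrate (2 h, room temperature) following 16 h compound treatment at 37 C.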

[7] = qHTS assay for small molecule activators of the p53 signaling pathway (AID 651743; active = well fitted activation curve with a large enough effect in the signal ratio, not every such curve was filed as active; the % refers to the signal ratio; also: series mostly up to about 92 µM; % of control where 0% means no effect); details: HCT-116 p53RE-bla, beta-lactamase FRET ratio, 16 h; activation: stronger effect = higher value
How it was run: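 Here HCT-116 cells with an integrated p53-responsive beta-lactamase gene were incubated with compounds (16 hours, 37 C) after a 5-hour plating period; beta-lactamase activity was detected as fluorescence intensity via B/G FRET substrate.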

[8] = qHTS assay for small molecule activators of the nuclear factor-kappa B (NF-kB) signaling pathway (AID 651749; active = well fitted activation curve with a large enough effect in the signal ratio; the % refers to the signal ratio; also: series mostly up to about 77 µM; % of control where 0% means no effect); details: NF-kB-bla ME-180 cells, beta-lactamase FRET ratio, 16 h; activation: stronger effect = higher value
How it was run: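 Beta-lactamase reporter expression, controlled by NF-kB response elements in ME-180 cells, was quantified fluorometrically via FRET disruption; cells at 2,000/well had been incubated with 23 nL test compound for 16 hr.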

[9] = target: Peroxisome proliferator-activated receptor gamma (Homo sapiens) (UniProt P37231); assay: qHTS assay for small molecule antagonists of peroxisome proliferator-activated receptor gamma signaling (AID 588537; active = well fitted inhibition curve with a large enough effect in the signal ratio, with a control signal flat, not every such curve was filed as active; the % refers to the signal ratio;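 also: reporter cells co-stimulated with 50 nM rosiglitazone agonist during compound treatment; % of control where 0% means no effect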)
Peroxisome proliferator-activated receptor gamma (Homo sapiens), sequence (P37231 whole entry, looked up): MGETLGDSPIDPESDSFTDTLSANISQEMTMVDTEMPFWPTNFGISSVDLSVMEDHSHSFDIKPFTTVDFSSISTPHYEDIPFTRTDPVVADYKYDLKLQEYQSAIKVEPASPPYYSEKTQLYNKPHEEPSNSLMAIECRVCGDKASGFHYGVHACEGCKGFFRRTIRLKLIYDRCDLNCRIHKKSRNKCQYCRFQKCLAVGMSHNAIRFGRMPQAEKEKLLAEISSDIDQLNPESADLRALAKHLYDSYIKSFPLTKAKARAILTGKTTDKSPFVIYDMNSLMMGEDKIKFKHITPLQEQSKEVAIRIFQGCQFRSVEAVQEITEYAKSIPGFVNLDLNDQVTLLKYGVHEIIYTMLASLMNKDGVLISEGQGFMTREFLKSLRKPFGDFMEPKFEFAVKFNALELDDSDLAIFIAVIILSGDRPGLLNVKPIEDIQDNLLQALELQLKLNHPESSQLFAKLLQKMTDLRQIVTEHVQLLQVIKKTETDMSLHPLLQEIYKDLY
How it was run: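 HEK293 cells, PPAR-gamma-UAS-bla, 3000/well. Pre-incubation 6-6.5 h, 37 C. Compound titration with rosiglitazone 50 nM final, 16 h. CCF4 dye, 2 h RT, dual-emission fluorescence.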

OCc1cccc(Oc2ccccc2)c1
inactive: activation [1] 3.06% | outcome [2] | Potency [3] | Potency [4] | Potency [5] | Potency [6] | activation [7] -1.52% | activation [8] 2.29%

CCCCCCc1ccc(N)cc1
inactive: activation [1] -4.5% | outcome [2] | Potency [3] | Potency [4] | Potency [9] | activation [7] 0.412% | activation [8] 0.791%

CC1(C)CC(N)CC(C)(CN)C1 (stereo not drawn)
inactive: Potency [4] | Potency [6] | activation [7] -1.29% | activation [8] -0.653%

CC(C)CCCCCOC(=O)CS
inactive: Potency [9] | Potency [6] | activation [8] 3.32%

CCN(Cc1cccc(S(=O)(=O)O)c1)c1ccc(C(=C2C=CC(=[N+](CC)Cc3cccc(S(=O)(=O)[O-])c3)C=C2)c2ccccc2)cc1
inactive: activation [7] -2.82% | activation [8] -0.828%
active: Potency [6] 54.5 µM

C=CC(=O)OCC(C)OCC(C)OCC(C)OC(=O)C=C (stereo not drawn)
inactive: Potency [4] | Potency [9] | Potency [5] | activation [7] 0.712%

CCCCN(CCCC)CCCCCCN(CCCC)CCCC
inactive: Potency [5] | Potency [6] | activation [7] -4.69%

C1CCC2(CCCCO2)OC1
inactive: Potency [4] | Potency [5] | Potency [6]

C=C(C)C(=O)OCCN(C)C
inactive: Potency [4] | Potency [9] | Potency [5] | activation [7] -0.52%

C[Si]1(C)O[Si](C)(C)O[Si](C)(C)O1
inactive: activation [1] -4.74% | outcome [2] | Potency [3] | Potency [9] | Potency [5] | Potency [6] | activation [7] -3.38%

CC1(C)CC(OC(=O)CCCCCCCCC(=O)OC2CC(C)(C)NC(C)(C)C2)CC(C)(C)N1
inactive: Potency [4] | Potency [5] | activation [7] -2.75% | activation [8] 2.54%

CCCCCCCCCCCCCCCC
inactive: Potency [9] | activation [7] -5.95%

COCCO
inactive: Potency [4] | Potency [5] | Potency [6] | activation [7] 0.424% and -0.727%

O=S(=O)(O)c1ccc(N=Nc2cc(S(=O)(=O)O)c3ccccc3c2O)c2ccccc12
inactive: activation [1] 11.4% | outcome [2] | Potency [3] | Potency [4] | Potency [9] | Potency [5] | activation [7] 2.63% | activation [8] 0.356%

CCCC/C=C/CCCCO
inactive: Potency [9] | Potency [6]

CCCCC/C=C\C/C=C\CCCCCCCC(=O)OC
inactive: Potency [9] | activation [7] -2.82%

Fc1ccc(Br)cc1
inactive: Potency [9] | Potency [5] | activation [7] -1.54% | activation [8] 1.17%

COC(=O)C(C)Oc1ccc(Oc2ncc(C(F)(F)F)cc2Cl)cc1 (stereo not drawn)
inactive: Potency [4] | Potency [9] | Potency [5] | Potency [6] | activation [7] -4.64%

O=C(Cl)c1ccc(C(=O)Cl)cc1
inactive: Potency [5] | activation [7] -0.615%

CCCCOCCOCCOC(C)=O
inactive: Potency [4] | Potency [5] | Potency [6] | activation [7] -0.502% | activation [8] -2.2%

CCCCOCCOCCO
inactive: Potency [9] | Potency [5] | Potency [6] | activation [7] 0.276% | activation [8] -0.601%

BrC1CCC(Br)C(Br)CCC(Br)C(Br)CCC1Br (stereo not drawn)
inactive: activation [1] -5.15% | outcome [2] | Potency [3] | Potency [9] | Potency [5] | Potency [6] | activation [7] -4.94% | activation [8] 1.45%

Cc1c(Cl)cccc1Cl
inactive: Potency [5] | activation [8] -1.64%

O=C=NCCCCCCN=C=O
inactive: Potency [4] | Potency [6]

CC1(C)C(=O)N(Br)C(=O)N1Br
inactive: activation [1] -9.37% | outcome [2] | Potency [3] | Potency [4] | Potency [9] | activation [7] -3.66%

CCCCCCCCCCCCCCCCCC#N
inactive: Potency [4] | Potency [9] | Potency [6] | activation [7] -6.64% | activation [8] -1.03%

CO[Si](OC)(OC)c1ccccc1
inactive: Potency [4] | Potency [5] | activation [7] -3.17% | activation [8] 0.204%

CCC(C)OC(=O)N1CCCCC1CCO (stereo not drawn)
inactive: Potency [3] | Potency [4] | Potency [9] | Potency [5] | Potency [6] | activation [7] -2.97% | activation [8] -1.57%
